The subject of experiment [1] is NIH3T3. Nature of the experiment: Cytotoxic Profiling of Annotated Libraries Using Quantitative High-Throughput Screening (AID 1296008). The conditions noted are these: Five cell lines viability, CellTiter-Glo ATP luminescence, 48-72 h; max response: active compounds read low. The gist of the method:
(§1)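 Compounds were pin-transferred onto cells and incubated 48 or 72 hr at 37 degree Celsius, 95% humidity. CellTiter-Glo was added, plates sat 10 min at room temperature, then ATP-coupled luminescence was imaged as the viability read-out.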
(In general: Cellular ATP, detected with luciferase, serves as a proxy for viable cell number.)

Another experiment relates to HACAT. As to the kind of experiment: qHTS assay to identify novel small-molecules to repurpose for Merkel cell carcinoma treatment (AID 1296009). The settings on record: MCC and control cell lines, CellTiter-Glo viability, 72 h. Put shortly:
(§2)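 Viability readout: ATP luminescence (CellTiter-Glo) after 72 hr drug exposure at 37 degree celsius. Dose-response format was 8 points for NPC and 11 points for MIPE; data normalized to in-plate controls.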
On the technique in general: Quantitative high-throughput screening tests each substance at several concentrations.

The subject of another experiment is HEK293T. The description is as above. The settings on record: MCC and control cell lines, CellTiter-Glo viability, 72 h; at 44.8 µM (top of the series) unless noted. The gist of the method: as §2
The test system of a further experiment is MCC-13. The experiment is described as above. The settings on record: MCC and control cell lines, CellTiter-Glo viability, 72 h; series mostly up to 46 µM. Put shortly:
as §2

A further experiment has as its system MCC-26. Described as above. The settings on record: MCC and control cell lines, CellTiter-Glo viability, 72 h; series mostly up to 46 µM. The gist of the method:
as §2

The test system of another experiment is MKL-1. The description is as above. The conditions noted are these: MCC and control cell lines, CellTiter-Glo viability, 72 h; series mostly up to 46 µM. Put shortly: as §2
The subject of another experiment is MKL-2. The description is as above. The settings on record: MCC and control cell lines, CellTiter-Glo viability, 72 h; series mostly up to 46 µM. Put shortly:
as §2

Experiment [2] relates to NIH3T3. The description is as above. The conditions noted are these: MCC and control cell lines, CellTiter-Glo viability, 72 h; at 44.8 µM (top of the series) unless noted. Put shortly:
as §2

A further experiment concerns UISO. The description is as above. The conditions noted are these: MCC and control cell lines, CellTiter-Glo viability, 72 h; series mostly up to 46 µM. The gist of the method: as §2
The next experiment relates to KB-3-1. Nature of the experiment: Cytotoxic Profiling of Annotated Libraries Using Quantitative High-Throughput Screening (AID 1296008). The conditions noted are these: Five cell lines viability, CellTiter-Glo ATP luminescence, 48-72 h; max response: active compounds read low. The gist of the method: as §1
Where [3] appears, read: at 44.8 µM (top of the series) unless noted.

“And” between values parts separate entries of the source, which are not always exact repeats. Identical values can stand only once. Records with an inconclusive call do not appear. A number with no mark means an inactive call. The source made the active and inactive calls. Calls come from the whole dose curve; as a rule, active = well fitted inhibition curve with a large enough effect; inconclusive = small, poorly fitted or top-dose-only effect; inactive = flat fitted curve, though single readings scatter.
% is set by controls: 0 for no effect and ±100 for the full control effect; potency is the fitted concentration of half-maximal effect.
Note: nearly all actives have a fitted effect of over 60% in size.

With `CNC[C@@H](O)[C@@H](O)[C@H](O)[C@H](O)CO`, the molecule was classed as inactive in the experiment on NIH3T3 [1], in the experiment on HACAT (setting [3]), in the experiment with HEK293T and in the experiment with NIH3T3 [2]. Besides, the Potency entry with MCC-13, in the experiment on MCC-26, with MKL-1, in the experiment on MKL-2 and in the experiment on UISO was “inactive” throughout.

In the case of `COc1cc2c(N3CCN(C(=O)Nc4ccc(OC(C)C)cc4)CC3)ncnc2cc1OCCCN1CCCCC1`, the max response is -30.9% and -5.38% in the experiment with KB-3-1; -26.1% with NIH3T3 [1]. Further, the Potency entry in the experiment with MCC-13, with MCC-26, with MKL-1, in the experiment on MKL-2 and in the experiment on UISO was “inactive” in each case.

Consider `CN(C)c1ccc(O)c2c1C[C@H]1C[C@H]3[C@H](N(C)C)C(=O)C(C(N)=O)=C(O)[C@@]3(O)C(=O)C1=C2O`, for which, in the experiment on NIH3T3 [1], the max response was -2.91%. The molecule was classed as inactive with NIH3T3 [1], with HACAT (setting [3]) and in the experiment with NIH3T3 [2]. Also, the Potency entry in the experiment on MCC-13, in the experiment on MCC-26, with MKL-1, with MKL-2 and in the experiment on UISO was “inactive” each time.

Consider `Nc1nc(Cl)nc2c1ncn2[C@H]1C[C@H](O)[C@@H](CO)O1`, for which the Potency with NIH3T3 [1] was 935 nM (active); in the experiment on MKL-1, 418 nM (active); in the experiment with MKL-2, 418 nM (active); in the experiment with UISO, 372 nM (active). Further, in the experiment with MCC-26, the Potency entry was “inactive”.

Regarding `O=C(O)CCNC(=O)c1ccc(N=Nc2ccc(O)c(C(=O)O)c2)cc1`, the molecule was classed as inactive in the experiment on NIH3T3 [1], in the experiment on HACAT (setting [3]) and in the experiment with NIH3T3 [2]. Moreover, the Potency result in the experiment on MCC-13, in the experiment on MCC-26, in the experiment on MKL-1, with MKL-2 and with UISO was “inactive” each time.

Regarding `O=C(OC1C[C@H]2CC[C@@H](C1)[N+]21CCCC1)C(O)(c1ccccc1)c1ccccc1` (some centres not stated), the max response with NIH3T3 [1] is -8.22%. For the same molecule, the Potency result with MCC-13, in the experiment with MCC-26, with MKL-1, in the experiment on MKL-2 and in the experiment on UISO was “inactive” throughout.

`CC(=O)O[C@H]1C(=O)[C@@]2(C)C([C@H](OC(=O)c3ccccc3)[C@]3(O)C[C@H](OC(=O)[C@H](O)[C@@H](NC(=O)c4ccccc4)c4ccccc4)C(C)=C1C3(C)C)[C@]1(OC(C)=O)CO[C@@H]1C[C@@H]2O` (some centres not stated): the Potency is 5.9 nM (active) and 36 nM (active) with NIH3T3 [1]; 3.7 nM (active) in the experiment on MCC-26. In addition, the Potency entry in the experiment with MKL-1 and with MKL-2 was “inactive” in each case.

Take `O=C1c2ccccc2-c2n[nH]c3cccc1c23`: the Potency result with MCC-13 and in the experiment on MCC-26 was “inactive” throughout. Besides, the Potency with MKL-1 is 3320 nM (active).

In the case of `CCc1nc(N)nc(N)c1-c1ccc(Cl)cc1`, the Potency in the experiment with NIH3T3 [1] was 8.41 µM (active) and 9.35 µM (active). Further, the Potency result with MCC-26, in the experiment with MKL-1 and in the experiment on MKL-2 was “inactive” in each case.

`NNc1nncc2ccccc12`: the result with HACAT (at 17.4 µM (top of the series)) and in the experiment with HACAT (at 44.8 µM (top of the series)) was inactive. In addition, the outcome in the experiment with HEK293T and with NIH3T3 [2] was “inactive [at 17.4 µM]” each time. Besides, the Potency entry in the experiment on MCC-13, with MCC-26, with MKL-1, with MKL-2 and with UISO was “inactive” throughout.

As for `Nc1cccc2c1CN(C1CCC(=O)NC1=O)C2=O` (configuration not stated), the max response in the experiment with NIH3T3 [1] was 1.1% and -1.07%. The Potency entry in the experiment with MCC-13, in the experiment on MCC-26, in the experiment with MKL-1, with MKL-2 and in the experiment on UISO was “inactive” each time.

For the molecule `S=c1nc[nH]c2nc[nH]c12`, the Potency in the experiment with NIH3T3 [1] is 1.88 µM (active) and 4.69 µM (active); in the experiment on MCC-13 it was 2.99 µM (active) and 11.8 µM (active); in the experiment on UISO it was 4180 nM (active). In addition, the Potency result in the experiment on MCC-26, in the experiment with MKL-1 and with MKL-2 was “inactive” in each case.

For the molecule `O=C1c2c(O)cc(O)cc2OC(c2ccc(O)c(O)c2)C1O` (configuration not stated), the max response with NIH3T3 [1] was -9.07%. The Potency entry with MCC-13, with MCC-26, with MKL-1, with MKL-2 and in the experiment with UISO was “inactive” in each case.

For the origin of these results see PubChem BioAssay (NCATS).
